Test results from PubChem BioAssay AID1578 (Sanford-Burnham Center for Chemical Genomics, 2009).
Screen size: about 290,000 compounds; about 3,000 (1%) were called active. This is one part of a sample in which actives are shown more often than they occur. Values without a mark were called inactive. No stated cut-off is given here; in the data, active means inhibition mostly above about 36% (no sharp cut-off); inactive means mostly below about 34%.

experiment: inhibition of NOD1-driven NF-kB reporter – cell-based, luminescence, uHTS, primary screen (AID 1578); details: NOD1-driven NF-kB luciferase reporter cells, at 4 µM, stronger effect = higher value;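 further: HEK-293T reporter cells stimulated with the NOD1 agonist gamma-tri-DAP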

Compared with `O=C(Cc1cccs1)NCCSc1c(-c2ccc(Cl)cc2)[nH]c2ccccc12`, `Cc1ccc(OCC(=O)NNc2c3ccccc3nc3ccccc23)cc1` is higher in inhibition: 30.7% for the first, 52.5% for the second.

First: Cc1ccc(C(=O)NC(NCc2ccccc2)C(Cl)(Cl)Cl)cc1 (stereo not drawn)
Second: O=C(c1ccc(F)cc1)n1c(NCc2ccccc2)n[nH]c1=S
The inhibition of the first is higher: 5.2% for the first, -17.3% for the second.

Compared with `O=C(COC(=O)C1CC2C=CC1C2)Nc1cccc(S(=O)(=O)N2CCCCC2)c1` (stereo not drawn), `O=C(Nc1ccc(S(=O)(=O)N2CCCC2)cc1)c1ccc(CN2CCOCC2)cc1` is higher in inhibition: -18.1% for the first, 44.6% for the second.

Going from `N#Cc1c(C(F)(F)F)cc(-c2ccc(F)cc2)[nH]c1=O` to `Cc1ccc(-c2cc(C(F)(F)F)c(C#N)c(=O)[nH]2)cc1`, the inhibition rises from -17.2% to 1.8%.

First: O=C(Nc1nc(-c2nc3ccccc3s2)cs1)c1ccc(S(=O)(=O)N2CCOCC2)cc1
Second: NC(=O)c1ccc(NC(=O)c2ccc(CN3CCOCC3)cc2)cc1
The inhibition of the first is higher: 47.5% for the first, -20.3% for the second.

Compared with `CCOc1cccc(CNc2ccc(O)cc2)c1OCc1ccc(Cl)cc1`, `CCOc1cccc(CNc2ccc(O)cc2)c1OCc1ccc(Cl)cc1Cl` is lower in inhibition: 22.1% for the first, 7.6% for the second.

Going from `CCC(C)NC(=O)c1cc(Cl)c(NC(=O)C2=C(C)OCCS2)cc1OC` (stereo not drawn) to `Cc1cc(C)c(C(=O)COC(=O)CCNS(=O)(=O)c2c(Cl)cccc2Cl)cc1C`, the inhibition falls from -9.8% to -13.2%.

Going from `Nc1nnc(SCc2nnc(-c3ccccc3)o2)s1` to `COCCNC(=O)c1cc(Sc2nnc(C)s2)nc2ccccc12`, the inhibition rises from -21% to -10.4%.

First: O=C1CCc2cc(S(=O)(=O)NC(Cc3ccccc3)C(=O)NC3CCCC3)ccc2N1 (stereo not drawn)
Second: O=C(NCCCN1CCCC1=O)[C@H](CSCc1ccccc1)N1Cc2ccccc2C1=O
The inhibition of the first is lower: -11.4% for the first, 1.9% for the second.

Going from `CCN(CC)S(=O)(=O)c1cccc(C(=O)N[C@H](C(=O)OCC(=O)Nc2ccccc2)C(C)C)c1` to `CCN(CC)S(=O)(=O)c1ccc(Cl)c(NC(=O)COC(=O)c2ccc(O)cc2)c1`, the inhibition rises from -24.7% to 21.8%.

Going from `C/C(=N\Nc1ccc(Cl)cc1)c1ccccn1` to `C/C(=N\Nc1ncc(Cl)cc1Cl)c1ccc(C#N)cc1`, the inhibition rises from -119% to -40.4%.

Going from `CCC(C(=O)NC1CC(C)(C)NC(C)(C)C1)c1ccccc1` (stereo not drawn) to `CC(C)(C)C(=O)NC(CC(=O)O)c1ccccc1` (stereo not drawn), the inhibition rises from -18.7% to -18.6%.

Going from `COc1cccc(-n2c(Cn3nc(C(F)(F)F)cc3C)n[nH]c2=S)c1` to `Cc1nn(C)cc1-c1n[nH]c(=S)n1-c1ccc(F)cc1`, the inhibition falls from 2.3% to -1.9%.

Compared with `CCn1cc(C(=O)NCc2ccccc2)c(=O)c2cc(F)c(N3CCN(C(=O)c4ccco4)CC3)cc21`, `CCn1cc(C(=O)NCc2cccc(F)c2)c(=O)c2cc(F)c(N3CCN(C(=O)c4ccco4)CC3)cc21` is lower in inhibition: 46.3% for the first, 0.3% for the second.

Compared with `CCOc1ccc(NC(=O)C2CCN(S(=O)(=O)c3ccc4c(c3)CC(C)N4C(C)=O)CC2)cc1` (stereo not drawn), `CCOc1ccc(NC(=O)C2CCCN(S(=O)(=O)c3cnc[nH]3)C2)cc1` (stereo not drawn) is higher in inhibition: -19.4% for the first, -9.3% for the second.

Compared with `O=c1[nH]ncc2c3ccccc3n(Cc3ccccc3)c12`, `O=c1[nH]ncc2c3ccccc3n(Cc3ccc(F)cc3)c12` is lower in inhibition: 36.5% for the first, -2.2% for the second.

First: CN(C)C(=O)CN1C(=O)NC2(CCCc3ccccc32)C1=O (stereo not drawn)
Second: CCOC(=O)Cc1nn(C(C)C)c(=O)c2ccccc12
The inhibition of the first is higher: -1.9% for the first, -21.4% for the second.

Going from `CCOC(=O)N1CCC(N(CCN(C)C)C(=S)Nc2cccc(Cl)c2)CC1` to `CCOC(=O)N1CCC(N(CCN(C)C)C(=S)Nc2cc(C)cc(C)c2)CC1`, the inhibition falls from 0.8% to -15.3%.

Going from `O=C(NC(CO)c1ccccc1)c1ccco1` (stereo not drawn) to `O=c1ccc(-c2ccccc2)n[nH]1`, the inhibition falls from 3% to -29%.

Going from `CCOC(=O)c1sc(NC(=O)c2cccc(S(=O)(=O)N3c4ccccc4CC3C)c2)cc1C` (stereo not drawn) to `O=C(COC(=O)c1ccccc1C(=O)c1ccccc1)Nc1ccc(SC(F)F)cc1`, the inhibition rises from 6.7% to 7.1%.

Compared with `Cc1ccc(NC(=O)CCCc2nc3ccccc3s2)c(O)c1`, `Cc1ccc2nc(NC(=O)CCCc3nc4ccccc4s3)sc2c1` is higher in inhibition: -33.8% for the first, -29% for the second.

First: Cc1cccc2c(=O)cc(C(F)(F)F)[nH]c12
Second: O=c1cc(C(F)(F)F)[nH]c2c(OC(F)(F)F)cccc12
The inhibition of the first is lower: 1.3% for the first, 15.5% for the second.

Compared with `COc1cccc(NC(=O)Nc2nc(SC)ns2)c1`, `CCSc1nsc(NC(=O)Nc2cccc(OC)c2)n1` is higher in inhibition: -38% for the first, 52.2% for the second.

Compared with `CCCSc1nsc(NC(=O)Nc2ccc(F)cc2F)n1`, `CCSc1nsc(NC(=O)Nc2ccc(F)cc2F)n1` is lower in inhibition: 43% for the first, 26% for the second.

Going from `COc1cccc(NC(=O)Nc2nc(SC(C)(C)C)ns2)c1` to `CCSc1nsc(NC(=O)Nc2ccccc2F)n1`, the inhibition falls from 40.2% to -1.8%.

Compared with `CCn1cc(CN2CCC(C(=O)Nc3cccc(-c4cscn4)c3)CC2)cn1`, `COc1ccc(C(=O)Nc2ccc(CN3CCCCC3)cc2)cc1` is lower in inhibition: -27.3% for the first, -37.1% for the second.

Going from `CC(C)(C)c1cc(CCC(=O)NCCc2ccccn2)cc(C(C)(C)C)c1O` to `CCCCC(=O)Nc1cc2nn(-c3ccc(OC)cc3)nc2cc1C`, the inhibition falls from -9.5% to -94.7%.

Going from `COc1ccc(/C=C(\NC(=O)c2ccc(Cl)cc2)C(=O)NCCCn2ccnc2)cc1OC` to `COc1ccc(C(=O)N/C(=C\c2ccccc2)C(=O)Nc2ccc(C(=O)O)cc2)cc1`, the inhibition falls from 18.2% to 0.4%.

Compared with `CN1CCN(Cc2nc3c(c(=O)n(C)c(=O)n3C)n2CCCc2ccccc2)CC1`, `CSc1ccc(NC(=O)Nc2cccn(Cc3ccccc3)c2=O)cc1` is higher in inhibition: 16.4% for the first, 46.6% for the second.

Compared with `COc1cccc(Nc2c(Nc3cccc(OC)c3)c(=O)c2=O)c1`, `COc1cccc(NC(=O)Nc2cccn(Cc3ccccc3)c2=O)c1` is lower in inhibition: -10.3% for the first, -11% for the second.

First: CC1(C)CC(=O)C(C(c2ccccc2F)C2C(=O)CC(C)(C)CC2=O)C(=O)C1
Second: CCc1ccccc1NC(=O)Nc1cccn(Cc2ccccc2F)c1=O
The inhibition of the first is higher: 0.7% for the first, -23.3% for the second.

First: Cc1ccc(S(=O)(=O)NC(CN2CCOCC2)=NCCNS(=O)(=O)c2ccccc2)cc1
Second: CC(=O)Nc1ccc(S(=O)(=O)NCc2ccc(C)cc2)cc1
The inhibition of the first is higher: 31.6% for the first, 2.4% for the second.

First: CN1CCN(c2ccc(-c3ccnn3C(=O)Nc3cccc(C(F)(F)F)c3)cc2)CC1
Second: COc1ccc(C(=O)NC(=S)Nc2ccc(CN3CCOCC3)cc2)cc1
The inhibition of the first is higher: 19.1% for the first, -0.3% for the second.

Compared with `COC(=O)c1cc(N=Nc2sc(N)nc2C)cc(C(=O)OC)c1`, `CCC(=O)Nc1cc2nn(-c3ccc(OC)cc3)nc2cc1C` is lower in inhibition: -4.7% for the first, -20% for the second.

Going from `CCN(CC(=O)Nc1ccc(NC(C)=O)cc1)C(=O)/C=C/c1cn(-c2ccccc2)nc1-c1ccc(C)cc1` to `Cc1ccc(NC(=O)CN(C)C(=O)Cc2c(Cl)cccc2Cl)cc1`, the inhibition falls from 15.8% to -9.1%.

Going from `CCOC(=O)c1ccc(Oc2cn[nH]c2-c2ccc(O)cc2O)cc1` to `CCOC(=O)C1=C(C(F)(F)F)Nc2ncnn2C1c1cc(OC)ccc1OC` (stereo not drawn), the inhibition rises from 5.5% to 10.8%.

Compared with `CCOC(=O)Cn1nc(-c2ccccc2)c2ccccc2c1=O`, `O=C(COc1ccccc1)NNc1c2ccccc2nc2ccccc12` is higher in inhibition: -6.3% for the first, 40.5% for the second.

First: CCC(C(=O)O)N1C(=O)C2CCCCC2C1=O (stereo not drawn)
Second: CCn1c(SCC(=O)NC2CCCCC2)nnc1-c1ccccn1
The inhibition of the first is higher: 4.4% for the first, 2.9% for the second.

Going from `O=c1ccc(Cc2ccc(Cl)cc2)n[nH]1` to `COc1ccc(Cn2cccc(NC(=O)Nc3ccc(F)cc3)c2=O)cc1`, the inhibition rises from -29.8% to 37.8%.

Going from `c1ccc(COc2cccc(CNCc3cccnc3)c2)cc1` to `COc1ccc(/C=N/Nc2ccccc2C(=O)O)cc1Cn1cc([N+](=O)[O-])cn1`, the inhibition rises from -20% to -11.8%.

First: Cc1coc2cc3oc(=O)c4c(c3cc12)CCCC4
Second: O=C(OCCN=C1NS(=O)(=O)c2ccccc21)c1ccccc1F
The inhibition of the first is lower: -30.5% for the first, 31.5% for the second.

For `N#Cc1c(C(F)(F)F)cc(-c2ccc(Cl)cc2)[nH]c1=O`, the inhibition was 54.2% (active).
For `CCOc1cccc(CNc2ccc(O)cc2)c1OCc1ccccc1Cl`, the inhibition was 39.2% (active).
For `C/C(=N\Nc1ncc(Cl)cc1Cl)c1ccccn1`, the inhibition was 103% (active).
With `CCn1cc(C(=O)NCc2ccc3c(c2)OCO3)c(=O)c2cc(F)c(N3CCN(C(=O)c4ccco4)CC3)cc21` the inhibition was 82.7% (active).
In the case of `Cc1ccc(Cn2c3ccccc3c3cn[nH]c(=O)c32)cc1`, the inhibition is reported as 59.1% (active).
For `CCOC(=O)N1CCC(N(CCN(C)C)C(=S)Nc2cc(Cl)cc(Cl)c2)CC1`, the inhibition was 65.6% (active).
In the case of `CC(C)(C(=O)N[C@H](CO)c1ccccc1)C(=O)N[C@H](CO)c1ccccc1`, the inhibition is reported as 95% (active).
In the case of `Cc1ccc(NC(=O)CCc2nc3ccccc3s2)c(O)c1`, the inhibition is reported as 43% (active).
In the case of `O=c1cc(C(F)(F)F)[nH]c2c(C(F)(F)F)cccc12`, the inhibition is reported as 72.8% (active).
In the case of `CCC(=O)Nc1cc2nn(-c3ccc(C)cc3)nc2cc1C`, the inhibition is reported as 58.2% (active).
In the case of `CCOC(=O)C(C)n1nc(-c2ccccc2)c2ccccc2c1=O` (stereo not drawn), the inhibition is reported as 36.3% (active).
For `O=c1ccc(Cl)n[nH]1`, the inhibition was 61.4% (active).
In the case of `O=C(Nc1ccc(S(=O)(=O)Nc2ccccc2)cc1)c1ccc(CN2CCOCC2)cc1`, the inhibition is reported as 76.1% (active).
With `COc1ccc(OCC(=O)NNc2c3ccccc3nc3ccccc23)cc1` the inhibition was 76.7% (active).
For `CCOc1ccc(NC(=O)Nc2cccn(Cc3ccccc3)c2=O)cc1`, the inhibition was 44.3% (active).
In the case of `CSc1ccc(NC(=O)Nc2cccn(Cc3ccccc3F)c2=O)cc1`, the inhibition is reported as 89.6% (active).
